Screening results from PubChem.
Rows were chosen to be rich in hits. Some 7.5% of all compounds tested hit in one or more screens of this group.
FLuc counter = qHTS profiling assay for firefly luciferase inhibitor/activator using purifed enzyme and Km concentrations of substrates (counterscreen for miR-21 project); Luciferin 4-monooxygenase (Photinus pyralis), P08659; purified FLuc, Km substrates, luminescence inhibition; Potency, µM (series often up to 57.5 µM), usual class: inhibitors; 6.9% of 360,000 active; AID 588342, 2011; note: nearly all actives have a fitted effect of over 55% in size
Target sequence (P08659 whole entry, looked up): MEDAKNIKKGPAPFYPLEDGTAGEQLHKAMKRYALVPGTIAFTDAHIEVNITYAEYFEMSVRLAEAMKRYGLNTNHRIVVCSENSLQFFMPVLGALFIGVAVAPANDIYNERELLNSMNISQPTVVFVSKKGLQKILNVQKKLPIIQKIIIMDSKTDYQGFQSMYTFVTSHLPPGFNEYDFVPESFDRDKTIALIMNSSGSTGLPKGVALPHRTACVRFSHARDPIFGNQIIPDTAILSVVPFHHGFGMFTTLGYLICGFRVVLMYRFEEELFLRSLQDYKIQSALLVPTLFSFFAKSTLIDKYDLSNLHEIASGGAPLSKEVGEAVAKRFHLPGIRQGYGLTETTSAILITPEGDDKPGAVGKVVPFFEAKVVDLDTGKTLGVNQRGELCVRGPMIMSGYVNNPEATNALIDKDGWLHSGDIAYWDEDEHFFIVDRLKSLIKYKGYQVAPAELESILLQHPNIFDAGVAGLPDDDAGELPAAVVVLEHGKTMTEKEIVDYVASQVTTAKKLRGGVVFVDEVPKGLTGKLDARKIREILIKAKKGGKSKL
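Purified P. pyralis luciferase, 10 nM final, with Km-level 10 uM D-luciferin and 10 uM ATP in 50 mM Tris acetate pH 7.5, 10 mM Mg acetate, 0.01% Tween-20, 0.05% BSA; 6-point qHTS titration about 60 µM downward; luminescence read.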
Luc counter = Counterscreen for Luciferase (Kinase-Glo TM) Inhibition. Luciferin 4-monooxygenase (Photuris pensylvanica), Q27757. Kinase-Glo luciferase, ATP luminescence, 8 min. Potency, µM (top dose mostly 38.3 µM), usual class: inhibitors. 0.28% of 200,000 active. AID 1379, 2008; note: nearly all actives have a fitted effect of over 60% in size
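Light output from Kinase-Glo luciferase with luciferin and 10 uM ATP in 50 mM imidazole pH 7.2, KCl, MgCl2, Tween 20, BSA; compound pin-delivered, 8-min ambient incubation, then luminescence read.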
ELG1 genotox = qHTS screen for small molecules that induce genotoxicity in human embryonic kidney (HEK293T) cells expressing luciferase-tagged ELG1; Potency, µM (titrated, usually from 46 µM), usual class: activators; 1.3% of 330,000 active; HEK293T ELG1-luciferase reporter, luminescence, 16 h; note: nearly all actives have a fitted effect of over 60% in size
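Genotoxicity was scored as increased ELG1-luciferase reporter signal, measured by ONE-Glo luminescence (30 min, room temperature). Compound or vehicle exposure of the HEK293T reporter cells lasted 16 hr at 37°C.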
SMN2 splice up = qHTS Assay for Enhancers of SMN2 Splice Variant Expression. 2.8% of 210,000 active. HEK293 SMN2-luciferase splicing reporter, luminescence, 30-36 h. Potency, µM (series often up to 46.1 µM), hits mostly activators; note: nearly all actives have a fitted effect of over 55% in size
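qHTS luciferase splicing reporter: luminescence rises when SMN2 exon 7 is included in transfected HEK293 cells. Compound exposure lasted 30-36 h at 37C, with 4.5 mM final sodium butyrate as control, followed by a ONE-Glo read.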
NPC1 promoter act = qHTS Assay for NPC1 Promoter Activators; 2.4% of 320,000 active; Huh7 NPC1 promoter luciferase reporter, 24 h; AID 485313, 2010; Potency, µM (highest dose often 9.22 µM), hits mostly activators; note: nearly all actives have a fitted effect of over 60% in size
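Compounds in DMSO were transferred onto Huh7 NPC1-luciferase reporter cells pre-incubated 2 h; after 24 h at 37 °C, Amplite reagent was dispensed and luminescence recorded 10 min later.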
Rab9 prom act = qHTS Assay for Rab9 Promoter Activators. Huh7 Rab9 promoter-luciferase reporter, luminescence, 24 h. Potency, µM (top dose mostly 9.22 µM), most hits filed as activators. 2.8% of 320,000 active; note: nearly all actives have a fitted effect of over 60% in size
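Steps: seed 1500 Huh7 Rab9-luc cells per well, rest 2 h at 37 °C; add compound in DMSO; incubate 24 h; add luciferase reagent, 10 min ambient; read luminescence.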
Numbers stand for hits; – = inactive; ? = inconclusive; · = not tested or not shown. Calls come from the whole dose curve; as a rule, active = well fitted curve in the direction sought with a large enough effect; inconclusive = small, poorly fitted or top-dose-only effect, or another doubt; inactive = no such curve, though single readings can be large; an effect the other way counts as inactive or inconclusive.

SMILES	FLuc counter	Luc counter	ELG1 genotox	SMN2 splice up	NPC1 promoter act	Rab9 prom act
CCCc1cc(=O)[nH]c(Nc2cc(Cl)cc(Cl)c2)n1	–	·	·	–	·	·
NNC(=O)c1ccc(CSc2n[nH]c(=O)[nH]c2=O)cc1	?	·	–	·	–	–
O=c1c2ccccc2cnn1-c1ccc2ccccc2c1	1.2µM	–	?	5µM	1.4µM	1.8µM
Cc1ccc(C(=O)c2cn(CC(=O)Nc3ccc4c(c3)OCCO4)c3nc(C)ccc3c2=O)cc1	–	·	·	·	·	·
CCN(Cc1ccccc1)C(=O)CCS(=O)(=O)c1cc(Br)cc2c1N(C(=O)C1CC1)CC2	–	·	·	–	·	·
O=C(CN1CCN(C(=O)C2CCCO2)CC1)Nc1ccc(Cl)cc1 (stereo unspecified)	–	·	–	·	–	–
COc1ccc(/C(N)=N/OC(=O)CCCc2ccccc2)cc1OC	?	–	–	–	–	–
COc1cc(OC)cc(C(=O)N2CCN(C(=O)COc3ccc(C)cc3)CC2)c1	24µM	·	·	–	·	·
COc1cccc(-n2c(=O)c3sc4ccccc4c3n(CC(=O)Nc3ccccc3OC)c2=O)c1	–	·	·	–	·	·
Nc1nccc(-c2cc(-c3ccc(Cl)cc3Cl)no2)n1	0.67µM	·	?	·	0.35µM	0.32µM
CCSc1nc(N)nc(-c2cccs2)c1C#N	?	–	20.6µM	?	–	–
O=C(NCC1CCCO1)c1cc(-c2ccc(Cl)cc2Cl)on1 (stereo unspecified)	3.38µM	–	?	25.1µM	3.55µM	2.82µM
COc1cccc(-c2cc(C(=O)Nc3ccc(F)cc3)[nH]n2)c1	1.7µM	·	·	·	·	·
CCOC(=O)Cn1c(=O)n(C2CCCCC2)c2nc(-c3ccc(C(C)C)cc3)nc(C(N)=O)c21	–	·	·	·	·	·
O=C(Nc1nc2ccc(F)cc2s1)C1CCCO1 (stereo unspecified)	6.75µM	–	?	15.8µM	1.12µM	2.24µM
O=C(Nc1cccc(Cl)c1)N1CCc2ccccc2C1	9.53µM	·	?	·	2.82µM	3.16µM
Cc1ccc(/C(O)=C/c2nc3ccccc3oc2=O)cc1	3.01µM	·	–	·	–	–
O=C(Cc1cnc2ncnn2c1)N1CCc2c([nH]c3ccccc23)C1c1ccccc1F (stereo unspecified)	–	–	–	·	–	–
CC(=O)Nc1ccc2[nH]c3ccccc3c2c1	19µM	·	–	·	–	–
COc1cc(-c2nc(-c3cccc(Cl)c3)c(-c3ccccc3)[nH]2)cc(OC)c1OC	–	·	·	–	·	·
N/C(=N\OC(=O)Cc1ccccc1)c1ccccn1	17µM	–	–	–	–	–
CN(C)c1ccc(/C=N/NC(=O)CNC(=O)/C=C/c2ccccc2)cc1	2.39µM	·	?	·	?	?
Cc1cc(C)cc(N2C(=O)CSC23C(=O)N(CC(=O)NC2CCCCC2)c2ccccc23)c1 (stereo unspecified)	–	·	·	·	·	·
O=C(CCOc1ccccc1)Nc1ccccc1[N+](=O)[O-]	–	–	–	–	–	–
COc1ccc(-c2nc3cc(C)ccn3c2NC(=O)c2cccc(F)c2)cc1	?	·	·	–	·	·
SMILES	FLuc counter	Luc counter	ELG1 genotox	SMN2 splice up	NPC1 promoter act	Rab9 prom act
COc1ccc(-n2ncc3c(N4CCC(C)CC4)ncnc32)cc1	0.536µM	·	0.259µM	·	0.112µM	0.1µM
Cn1cc(/C=N/NC(N)=S)c2ccccc21	–	·	–	·	–	–
O=C(NNC(=O)c1cc2ccccc2cc1O)NC1CCCCC1	–	·	–	·	–	–
O=C(CSc1ncccn1)N1CCN(S(=O)(=O)c2ccccc2)CC1	–	·	–	·	–	–
Cc1cc(NC(=O)c2cc(-c3ccc(C)c(C)c3)nc3ccccc23)no1	4.78µM	–	–	–	–	–
COc1ccc(-c2cc(C(=O)Oc3ccc(C)cc3)c3ccccc3n2)cc1	?	·	·	–	·	·
O=C(N/N=C\c1ccc2c(c1)OCO2)c1cncc(Br)c1	?	·	–	·	–	–
CCCN(C(=O)c1ccco1)c1nnc(-c2ccccc2C)s1	12µM	–	?	·	–	?
CSc1ccc(CCNC(=O)CCCn2c(=O)c3cccn3c3ccccc32)cc1	–	·	·	·	·	·
CC1CCCN(C(=O)c2ccc(-c3ccccc3Cl)o2)C1 (stereo unspecified)	8.5µM	·	15µM	·	3.5µM	2.5µM
